Compounds without any hit were thinned out: in the full panel of roughly 83,000, 20% have a hit.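 Cells were grown in 96-well plates and exposed to the test compound at a single concentration for 48 hours; results are reported as percent growth, with values below 10 considered active.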 Values without a mark were called inactive. The source made the active and inactive calls.
Experiments:
Experiment in all cases: NCI-60 one-dose screen, 48 h (100 = growth as untreated, 0 = no growth, -100 = all killed)
Details in all cases: 10 µM unless noted
NCI-H23 lung = tested on: NCI-H23 lung
NCI-H226 lung = tested on: NCI-H226 lung
NCI-H322M lung = tested on: NCI-H322M lung
HOP-62 NSCLC = tested on: HOP-62 NSCLC
NCI-H460 lung = tested on: NCI-H460 lung
HOP-92 NSCLC = tested on: HOP-92 NSCLC
NCI-H522 lung = tested on: NCI-H522 lung
A549/ATCC NSCLC = tested on: A549/ATCC NSCLC
786-0 renal = tested on: 786-0 renal
COLO 205 colon = tested on: COLO 205 colon

Compound	growth (NCI-H23 lung)	growth (NCI-H226 lung)	growth (NCI-H322M lung)	growth (HOP-62 NSCLC)	growth (NCI-H460 lung)	growth (HOP-92 NSCLC)	growth (NCI-H522 lung)	growth (A549/ATCC NSCLC)	growth (786-0 renal)	growth (COLO 205 colon)
Cn1ccnc1C(=O)/C=C/c1ccc(CC(=O)Nc2ccc(C(F)(F)F)cc2)cc1	19.4%	48.5%	6.96% (active)	-33.7% (active)	-0.126% (active)	38.3%	-3.98% (active)	6.44% (active)	1.74% (active)	5.87% (active)
COCCOc1cnc2ccn([C@H](C)c3nnc4c(F)cc(-c5cnn(C)c5)cn34)c(=O)c2c1	51.1%	68.8%	59.2%	89.2%	75.6%	85.3%	87.7%	65.7%	108%	106%
COc1ccc(S(=O)(=O)N(C(C)=O)c2ccccc2/C=C/c2cc[n+]([O-])cc2)cc1	32.7%	80.6%	39.2%	10.5%	3.49% (active)	56.6%	-26.4% (active)	17.5%	26.7%	-36.6% (active)
O=C(c1ccc(/C=C/c2n[nH]c3ccccc23)cc1)N1CCNCC1	24.8%	3.94% (active)	33.5%	16.5%	10.7%	-3.02% (active)	36.2%	22.4%	37.7%	-42% (active)
N#Cc1c(-c2ccc(C(F)(F)F)cc2)c(F)c(NCCC2CCC(O)C2)n2c1nc1ccccc12 (stereo not given)	72.5%	69.2%	58.5%	59.2%	42%	32.5%	65.7%	52.8%	69.4%	41.1%
Cc1cc2c(F)c(Oc3ncnn4cc(OC[C@@H](C)OC(=O)[C@H](C)N)c(C)c34)ccc2[nH]1	27.6%	50.2%	41.1%	34.8%	38.7%	39.2%	58.1%	35.8%	72.3%	-6.99% (active)
COc1cc2ncnc3c2cc1OCCCCCN(C)Cc1ccc(Br)cc1N3	70.2%	88.3%	0.138% (active)	74.5%	36.7%	64.6%	-9.44% (active)	35.1%	68.7%	51.3%
CO[C@H]1C[C@@H]2CC[C@@H](C)[C@@](O)(O2)C(=O)C(=O)N2CCCC[C@H]2C(=O)O[C@H]([C@H](C)C[C@@H]2CC[C@@H](O)[C@H](OC)C2)CC(=O)[C@H](C)/C=C(\C)[C@@H](O)[C@@H](OC)C(=O)[C@H](C)C[C@H](C)\C=C/C=C/C=C/1C	51.3%	47.9%	43.7%	43.8%	31.9%	41.1%	39.4%	35.1%	42.1%	44.3%
COc1cccc(NC(=O)Nc2ccc(Nc3ncnc4sc5c(c34)CCN(C(=O)CCl)C5)cc2)c1	96.7%	88.9%	96.8%	88.7%	98.1%	97.1%	71.6%	91%	103%	104%
CC(C)[C@@H](C)/C=C/[C@@H](C)[C@H]1CCC2=C3C=CC4=CC(=O)CC[C@]4(C)[C@H]3CC[C@@]21C	96%	93.2%	93.9%	104%	107%	86.6%	67.2%	77.4%	101%	105%
CC[C@@H]1C(=O)N(C)c2cnc(Nc3ccc(C(=O)NC4CCC(N5CCN(CC6CC6)CC5)CC4)cc3OC)nc2N1C(C)C (stereo not given in full)	-1.19% (active)	49.7%	23.3%	-29.7% (active)	1.14% (active)	20.7%	-52.8% (active)	-6.16% (active)	-80.2% (active)	-61.9% (active)
COc1ccc2c(CCc3ccc(Cl)cc3)c3[n+](cc2c1OC)CCc1cc2c(cc1-3)OCO2	26.1%	71.4%	90.4%	75.8%	10.6%	25%	13.4%	50.7%	73.4%	27.1%
Cc1csc(-c2nnc(Nc3ccc(Oc4ncccc4-c4ccnc(N)n4)cc3)c3ccccc23)c1	54.6%	72.5%	30.5%	14.6%	25.3%	85.5%	30.8%	26.6%	67.9%	-4.72% (active)

Reference: PubChem BioAssay (NCI)
